Results: PubChem BioAssay (NCI)
The panel holds about 83,000 compounds, 20% with a hit somewhere; the sample as a whole holds those more often.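 Testing used 96-well plates and a 48-hour single-concentration exposure. Example: -40 means 40% of the starting cells died.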 Values without a mark were called inactive. The source made the active and inactive calls. How the source made its calls: active means growth percent below 10; inactive means the rest.

Columns and labels:
Assay in all cases: NCI-60 one-dose screen, 48 h (100 = growth as untreated, 0 = no growth, -100 = all killed)
Conditions in all cases: 10 µM unless noted
NCI-H23 lung = tested on: NCI-H23 lung
NCI-H226 lung = tested on: NCI-H226 lung
NCI-H322M lung = tested on: NCI-H322M lung
HOP-62 NSCLC = tested on: HOP-62 NSCLC
HOP-92 NSCLC = tested on: HOP-92 NSCLC
NCI-H522 lung = tested on: NCI-H522 lung
A549/ATCC NSCLC = tested on: A549/ATCC NSCLC
786-0 renal = tested on: 786-0 renal
COLO 205 colon = tested on: COLO 205 colon
DU-145 prostate = tested on: DU-145 prostate
K-562 leukemia = tested on: K-562 leukemia
MALME-3M melanoma = tested on: MALME-3M melanoma
MDA-MB-231 breast = tested on: MDA-MB-231 breast
SF-268 CNS = tested on: SF-268 CNS
SF-295 CNS = tested on: SF-295 CNS
SF-539 CNS = tested on: SF-539 CNS
UACC-257 melanoma = tested on: UACC-257 melanoma
M14 melanoma = tested on: M14 melanoma
NCI-H460 lung = tested on: NCI-H460 lung
RXF 393 renal = tested on: RXF 393 renal

| SMILES | growth (NCI-H23 lung) | growth (NCI-H226 lung) | growth (NCI-H322M lung) | growth (HOP-62 NSCLC) [%] | growth (HOP-92 NSCLC) | growth (NCI-H522 lung) | growth (A549/ATCC NSCLC) | growth (786-0 renal) | growth (COLO 205 colon) | growth (DU-145 prostate) | growth (K-562 leukemia) | growth (MALME-3M melanoma) | growth (MDA-MB-231 breast) | growth (SF-268 CNS) | growth (SF-295 CNS) | growth (SF-539 CNS) | growth (UACC-257 melanoma) | growth (M14 melanoma) | growth (NCI-H460 lung) | growth (RXF 393 renal) |
| --- | --- | --- | --- | --- | --- | --- | --- | --- | --- | --- | --- | --- | --- | --- | --- | --- | --- | --- | --- | --- |
| CC[C@@]12C=CCN3CC[C@]4(c5cc(NC(=O)COc6cc(OCC(=O)Nc7cc8c(cc7OC)N(C)[C@H]7[C@@](O)(C(=O)OC)[C@H](OC(C)=O)[C@]9(CC)C=CCN%10CC[C@]87[C@@H]%109)cc7oc(-c8ccccc8)cc(=O)c67)c(OC)cc5N(C)[C@@H]4[C@](O)(C(=O)OC)[C@H]1OC(C)=O)[C@H]32 | 0.327% (active) | 23.7% | 45.9% | 17.3 | 33.9% | -27.7% (active) | 51.7% | 41.4% | 40.2% | 30.3% | 45.6% | 111% | 4.69% (active) | -1.19% (active) | 71.3% | 89.3% | 103% | 50.4% |  |  |
| Cc1ccc(-c2csc(/N=C3\C(=O)Nc4ccccc43)n2)cc1 | 23.5% | 62.1% | 47.1% |  | -16.1% (active) | -57.6% (active) | 23% | 14.7% | -15.6% (active) | 42.2% | 1.43% (active) | -3.69% (active) | 11.2% | 33% | 13.9% | 20.3% | 11.9% | 13.4% | 8.52% (active) | -4.86% (active) |
| NC(=O)C1(N2CCCCC2)CCN(CCCC(=O)c2ccc(F)cc2)CC1 | 31.6% | 43.7% | 52.5% | 38.3 | 92.5% |  | 79.3% | 49.8% | 13.9% | 5.34% (active) | 10.8% | 57.1% | 29.7% | 38.4% | 4.82% (active) | -3.17% (active) | 47.1% | 44.8% |  |  |
| Cn1c(COC(=O)NCCc2ccccn2)nc2c(N3CCOCC3)nc(Cl)nc21 | 16.9% | 25.2% | 78.9% | 42.3 | -29.5% (active) | -24% (active) | 44.2% | -74.7% (active) | -41.1% (active) | 8% (active) | 2.75% (active) | -71.2% (active) | -64.5% (active) | 46% | 71.7% | -19.8% (active) | 18.1% |  |  |  |
| COc1ccc(NC(=O)c2sc3nc(C)c(C(O)c4ccc(OC)cc4)cc3c2N)cc1 (centres undefined) | 36.2% | 63.5% | 51.3% | 31.8 | 57.6% | 5.14% (active) | 23% | 53.3% | -6.28% (active) | 25.6% | 9.99% (active) | 63.7% | 22.1% | 42% | -1.07% (active) | -11.4% (active) | 60.4% | 24.7% |  |  |
| FC(F)(F)c1cccc(Oc2ccc(Nc3ncnc4ccc(OCCCN5CCOCC5)cc34)cc2Cl)c1 | 76.1% | 84.7% | 37.5% | 62.3 | 41.5% | 35.1% | 49.4% | 44.6% | 47% | 43% | 1.77% (active) | -4.17% (active) | 22.4% | 55.6% | 25.7% | 60.8% | 40.1% | -36% (active) |  |  |
| COc1cc(NCCCN(CC(C)C)C2CCCC2)c2ncccc2c1 | 62.5% | 58.3% | 101% | 82.9 | 59.5% | 60% | 79% | 58.2% | 65.1% | 83.4% | 39.2% | 92.1% | 74.8% | 87.5% | 87.4% | 88.8% | 89.4% |  |  |  |
| CCCCCCN(C)Cc1ccc(OCCOc2ccc(CN(C)CCCCCC)cc2)cc1 | 11% | 50% | 3.16% (active) | 17.9 | -9.72% (active) | 35.3% | 44% | -72.6% (active) | -67.4% (active) | 50.1% | -20.7% (active) | -80.6% (active) | 4.17% (active) | 45.5% | -51.9% (active) | 13.5% | -52.5% (active) | -96.9% (active) |  | -29.2% (active) |
| COc1cc(C2NC(c3cc(OC)c(OC)c(OC)c3)C(C#N)(C#N)C2(C#N)C#N)cc(OC)c1OC (centres undefined) | 101% | 91.5% | 100% | 94.8 | 96.5% |  | 103% | 97% | 101% | 102% | 109% | 96% | 97.3% | 105% | 99.8% | 95.8% | 106% | 92.9% |  | 114% |
| CC1CCN(C(=O)OCc2nc3nc(Cl)nc(N4CCOCC4)c3[nH]2)CC1 | 8.48% (active) | -73.7% (active) | 68% | 46.4 | -48.8% (active) |  | 6.08% (active) | -79.8% (active) | -86.6% (active) | -76.7% (active) | -16.7% (active) | -78.9% (active) | -60.1% (active) | -81.6% (active) | 88.3% | -47.1% (active) | -89.7% (active) | -50.9% (active) |  |  |
| COc1cnccc1-c1nc2ccc3[nH]ncc3c2c2c1CCCC2 | 67.1% | 67% | 67.1% | 61 | 69.2% | 30.6% | 47.6% | 49% | 55.3% | 62.7% | 42.2% | 73.8% | 68.2% | 61.3% | 60.5% | 35.7% | 87.5% | 46.3% |  |  |
| ClCC1(Cn2cnc3c(Cl)nc(Cl)nc32)COC1 | 69.1% | 87.7% | 100% | 103 | 73.1% | 71.9% | 57.5% | 88.4% | 80.2% | 67.8% | 64.7% | 102% | 80.4% | 78% | 88.8% | 103% | 75.8% | 62.6% |  |  |
